Screening results: PubChem, several laboratories
DUSP3 inh – DUSP3 (human) phosphatase inhibition. inhibition, % at 13.3 µM. 290,000 compounds, 0.52% hits. AID 1654. recombinant VHR phosphatase, pNPP absorbance. P51452; in the data active means inhibition above about 50%
Target sequence (P51452 whole entry, looked up): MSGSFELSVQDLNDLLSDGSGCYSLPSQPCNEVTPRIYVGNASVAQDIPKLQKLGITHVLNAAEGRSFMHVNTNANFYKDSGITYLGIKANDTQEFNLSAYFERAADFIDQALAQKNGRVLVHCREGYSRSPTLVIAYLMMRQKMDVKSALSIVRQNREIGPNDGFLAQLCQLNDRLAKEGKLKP
PrPC surface inh – inhibitors of human cell surface prion protein PrPC; TR-FRET read-out; inhibition, % at 13.8 µM; 370,000 compounds, 0.43% hits; in the data active means inhibition above about 24%
Mtb hypoxia rep – Mtb hypoxia fluorescent reporter inhibition; M. tuberculosis hypoxia-regulated fluorescent reporter, fluorescence; 300,000 compounds, 0.1% hits; fluorescence inhibition, % (no concentration beside the values); in the data active means fluorescence inhibition mostly above about 23%, no sharp cut-off; inactive means mostly below about 17%
3CLpro inhibitor – SARS-CoV 3CLpro protease inhibition; recombinant SARS-CoV 3CLpro, quenched FRET peptide cleavage; inhibition, % at 6 µM; 290,000 compounds, 0.14% hits; in the data active means inhibition above about 12%
MazF activator – MazEF (E. coli) toxin RNase activation; FAM/BHQ RNA-DNA oligo cleavage fluorescence, 5 h; 350,000 compounds, 0.32% hits; P0AE70; activation, % at 20 µM; AID 504720; in the data active means activation above about 50%
Target sequence (P0AE70 whole entry, looked up): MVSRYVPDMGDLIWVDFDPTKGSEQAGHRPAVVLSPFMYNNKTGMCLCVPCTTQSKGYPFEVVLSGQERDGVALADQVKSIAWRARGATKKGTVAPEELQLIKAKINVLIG
PrP UTR inh – inhibition of PrP 5' UTR reporter expression; cell-based PrP 5' UTR mRNA reporter, plate reader; inhibition, % (test concentration not listed); 340,000 compounds, 0.35% hits; in the data active means inhibition above about 52%
A number is an active result; - = inactive; . = no result given; + = active, no number. Hits are enriched below; roughly 1.5% of the tested compounds scored in any of these assays.

SMILES | DUSP3 inh | PrPC surface inh | Mtb hypoxia rep | 3CLpro inhibitor | MazF activator | PrP UTR inh
O=c1c(Cc2ccc(Cl)cc2)c(O)ccn1Cc1cccs1 | 50 | - | - | - | - | -
COC(=O)c1ccc(C=NNC(=O)c2c(C)nc3ccc(Cl)cn23)cc1 | . | . | - | . | . | .
CCC(=O)NN=Cc1ccc(-c2ccc([N+](=O)[O-])cc2)o1 | . | . | - | . | . | .
CCCCN(C(=O)CSc1nnc(-c2ccccc2)o1)c1c(N)n(CCC)c(=O)[nH]c1=O | . | - | 30 | . | - | -
O=C(Nc1cccc(S(=O)(=O)NC2=NCCC2)c1)c1cc(-c2ccco2)nc2ccccc12 | 51.7 | - | - | - | - | -
Cc1ccc(S(=O)(=O)N2CCc3ccccc3C2)cc1 | 52.0 | - | - | - | - | -
CCOC(=O)Cc1csc(NC(=O)CSc2nc(N)c3c(C)c(C)sc3n2)n1 | 50 | - | - | - | - | -
CC(NC(=O)C(C#N)=Cc1ccc(O)c(O)c1)c1ccccc1 (stereo unspecified) | . | . | - | . | . | .
O=S(=O)(NN=Cc1ccccc1F)c1ccccc1 | . | . | - | . | . | .
C=CCn1c(CNC(=O)c2ccccc2F)nnc1SCc1nc2ccccc2c(=O)[nH]1 | 52 | - | - | - | - | -
O=C(NN=Cc1sc(=O)n(Cc2ccc(Br)cc2)c1Cl)c1ccco1 | . | . | - | . | . | .
Cc1ccc(-n2[nH]c(C)c(C=Nc3ccc4[nH]c(=O)[nH]c4c3)c2=O)cc1 | - | - | . | - | - | -
CCOc1ccc(S(=O)(=O)N2CCN(c3ccccn3)CC2)cc1 | 56 | - | - | - | - | -
Cc1cc(C)cc(N=C2NC(=O)CS2)c1 | 58.7 | - | - | - | - | -
CSc1ccc(C(=O)C2CCCN(Cc3cccnc3)C2)cc1 (stereo unspecified) | 58 | - | . | - | - | -
CCOc1cc(C=NNc2ccccc2Cl)ccc1OCC(=O)O | . | . | - | . | . | .
CC1Cc2ccccc2N1C(=O)CON=Cc1ccc(OC(F)F)cc1 (stereo unspecified) | . | . | - | . | . | .
C=CCN1C(=O)/C(=C2/Sc3ccccc3N2CC)SC1=S | - | - | - | - | 162 | -
COc1ccccc1C(=O)N1CCN(S(=O)(=O)c2ccccc2)CC1 | 57 | - | - | - | - | -
COc1ccc(N(CC(=O)NC2CCCC2)C(=O)CCC(=O)Nc2nc(C)cs2)cc1OC | 53 | - | - | - | - | -
CC(=O)Nc1nc(C)c(C(C)=O)s1 | - | - | - | - | - | -
CCOC(=O)N1C2=NC(C(=O)OC)=C(C(=O)OC)C3N(Cc4ccccc4)c4ccccc4[C@]23CC1C(=O)OC (stereo partly specified) | . | . | - | . | . | .
COc1ccc2c(c1)CCc1c(C(=O)N(C)c3ccccc3)noc1-2 | 54 | - | - | - | - | -
COc1ccc(C=NNC(=O)c2cc(C(C)(C)C)[nH]n2)cc1COc1ccc(F)cc1F | . | . | - | . | . | .
O=C(NN=C1CCCC1)c1cccc(Br)c1 | 53.9 | - | - | - | - | -
SMILES | DUSP3 inh | PrPC surface inh | Mtb hypoxia rep | 3CLpro inhibitor | MazF activator | PrP UTR inh
COc1cc(C=NN=C2SCC(=O)N2c2ccc(O)cc2)ccc1O | . | . | - | . | . | .
Cc1nnc(NC(=O)CSc2ccc(-c3cccnc3)nn2)s1 | - | - | - | - | - | -
CCCOc1cccc(C2C(C(=O)c3ccco3)=C(O)C(=O)N2c2nnc(C)s2)c1 (stereo unspecified) | - | - | . | - | - | -
O=C(NC(=S)Nc1cccc(S(=O)(=O)NC2=NCCC2)c1)c1cc(-c2ccco2)nc2ccccc12 | - | - | - | - | - | -
CCOn1c(=O)c(-c2cc3ccccc3o2)[n+]([O-])c2ccccc21 | - | . | - | - | 741 | -
CCOc1ccc(C2=Nn3c(nnc3-c3cccnc3)SC2)cc1 | 57 | - | - | - | - | -
CCOc1ccccc1CN1CCNC(=O)C1CC(=O)NCCCn1cccn1 (stereo unspecified) | 51 | - | - | - | - | -
O=C(NN=Cc1ccncc1)c1cc(C2CC2)nc2ccccc12 | . | . | - | . | . | .
CCCC1=Nc2cc(C(=O)NCCCOC(C)C)ccc2Sc2ccccc21 | - | - | - | - | - | -
O=C(NC(=S)NNC(=O)c1cnccn1)c1ccc(Cl)cc1 | - | - | 35 | - | - | -
O=C(Nc1ccc(F)cc1)C1CC(=O)n2c(nc3ccccc32)N1 (stereo unspecified) | - | - | . | - | - | -
CCOC(=O)C1=C(C)Nc2ccccc2N=C1NC(=O)Cc1ccc(OC)cc1 | 51 | - | - | - | - | -
COc1cc(-c2cc(C(=O)Nc3c(Cl)cc(Cl)cc3Cl)c3ccccc3n2)cc(OC)c1OC | - | - | - | - | - | -
Cc1ccc(-n2[nH]c(C)c(C=Nc3ccc4[nH]c(=O)[nH]c4c3)c2=O)cc1C | - | - | . | - | 62.7 | -
Cn1cccc1C=NNC(=O)Cc1ccc(Br)c2ccccc12 | . | . | - | . | . | .
Cc1cccc(CCNc2nc3ccc(C)cc3n3cnnc23)c1 | . | - | - | - | - | -
CCOc1cc(C(=O)NCCN2C(=O)S/C(=C\c3cccnc3)C2=O)cc(OCC)c1OCC | 53 | - | . | - | - | -
Cc1ccccc1N(CC(=O)NCc1ccccc1)C(=O)CCC(=O)Nc1nccs1 | 51 | - | - | - | - | -
O=C(c1ccco1)N1CCN(C(=O)c2ccc(Br)o2)CC1 | . | - | . | . | - | .
Cn1c(=S)n(N=Cc2cccs2)c2ccccc21 | . | . | - | . | . | .
CN1/C(=C\C=C2/SC(=S)N(CC(=O)O)C2=O)C(C)(C)c2ccccc21 | - | - | 62 | - | - | -
COc1ccc(NC(=O)CC(C)=NNC(=O)c2ccco2)c([N+](=O)[O-])c1 | . | . | - | . | . | .
O=C(O)COc1ccc2c3c(c(=O)oc2c1)CCCC3 | - | - | - | - | - | -
O=C(COC(=O)CCc1c[nH]c2ccccc12)Nc1ccccc1 | . | - | - | . | - | -
S=c1[nH]nc(-c2ccc3ccccc3n2)n1-c1cc(Cl)cc(Cl)c1 | 55 | - | - | - | - | -
SMILES | DUSP3 inh | PrPC surface inh | Mtb hypoxia rep | 3CLpro inhibitor | MazF activator | PrP UTR inh
Cc1ccc(C(=O)N/C(=C\c2ccc(-c3cccc([N+](=O)[O-])c3)o2)C(=O)NCCCN(C)C)cc1 | 54 | - | - | - | - | -
CC(C)c1ccc(C=NNc2ccc(C(=O)O)cc2)cc1 | . | . | - | . | . | .
CCOC1OC(C(=O)Nc2ccccc2)=CC(c2coc3ccccc3c2=O)C1CCCO (stereo unspecified) | . | . | - | . | . | .
CC(C)(C)n1ncc2c(=O)n(CC(=O)c3ccccc3)cnc21 | - | - | - | - | - | -
CCC(=O)c1cn(CC(=O)Nc2cccc(C)c2C)c2ccccc12 | - | - | - | - | - | -
O=c1[nH]c(SCc2nc3c(cnn3-c3ccccc3)c(=O)[nH]2)nc2ccccc12 | - | - | . | - | 50.0 | -
Cc1ccc(C=NNc2cccc(C(=O)O)c2)s1 | . | . | - | . | . | .
